Test results from the supplement of paper PMC11732987, “Enantioselective OTUD7B fragment discovery through chemoproteomics screening and high-throughput optimisation” (Communications Chemistry, 2025).

Tests used:
Assay in all cases: log2 ratio of Biotin-Ahx-Ub-VS probe labelling (fragment/DMSO); higher = less target engagement (more negative = stronger competition), active = hit call of the paper (q ≤ 0.05, log2 ratio ≤ -1)
Details in all cases: compound concentration: 200 uM; treatment time: 3 h
USP34 = USP34 (UniProt Q70CQ2)
USP34, sequence (Q70CQ2 whole entry, the tested form may be a part): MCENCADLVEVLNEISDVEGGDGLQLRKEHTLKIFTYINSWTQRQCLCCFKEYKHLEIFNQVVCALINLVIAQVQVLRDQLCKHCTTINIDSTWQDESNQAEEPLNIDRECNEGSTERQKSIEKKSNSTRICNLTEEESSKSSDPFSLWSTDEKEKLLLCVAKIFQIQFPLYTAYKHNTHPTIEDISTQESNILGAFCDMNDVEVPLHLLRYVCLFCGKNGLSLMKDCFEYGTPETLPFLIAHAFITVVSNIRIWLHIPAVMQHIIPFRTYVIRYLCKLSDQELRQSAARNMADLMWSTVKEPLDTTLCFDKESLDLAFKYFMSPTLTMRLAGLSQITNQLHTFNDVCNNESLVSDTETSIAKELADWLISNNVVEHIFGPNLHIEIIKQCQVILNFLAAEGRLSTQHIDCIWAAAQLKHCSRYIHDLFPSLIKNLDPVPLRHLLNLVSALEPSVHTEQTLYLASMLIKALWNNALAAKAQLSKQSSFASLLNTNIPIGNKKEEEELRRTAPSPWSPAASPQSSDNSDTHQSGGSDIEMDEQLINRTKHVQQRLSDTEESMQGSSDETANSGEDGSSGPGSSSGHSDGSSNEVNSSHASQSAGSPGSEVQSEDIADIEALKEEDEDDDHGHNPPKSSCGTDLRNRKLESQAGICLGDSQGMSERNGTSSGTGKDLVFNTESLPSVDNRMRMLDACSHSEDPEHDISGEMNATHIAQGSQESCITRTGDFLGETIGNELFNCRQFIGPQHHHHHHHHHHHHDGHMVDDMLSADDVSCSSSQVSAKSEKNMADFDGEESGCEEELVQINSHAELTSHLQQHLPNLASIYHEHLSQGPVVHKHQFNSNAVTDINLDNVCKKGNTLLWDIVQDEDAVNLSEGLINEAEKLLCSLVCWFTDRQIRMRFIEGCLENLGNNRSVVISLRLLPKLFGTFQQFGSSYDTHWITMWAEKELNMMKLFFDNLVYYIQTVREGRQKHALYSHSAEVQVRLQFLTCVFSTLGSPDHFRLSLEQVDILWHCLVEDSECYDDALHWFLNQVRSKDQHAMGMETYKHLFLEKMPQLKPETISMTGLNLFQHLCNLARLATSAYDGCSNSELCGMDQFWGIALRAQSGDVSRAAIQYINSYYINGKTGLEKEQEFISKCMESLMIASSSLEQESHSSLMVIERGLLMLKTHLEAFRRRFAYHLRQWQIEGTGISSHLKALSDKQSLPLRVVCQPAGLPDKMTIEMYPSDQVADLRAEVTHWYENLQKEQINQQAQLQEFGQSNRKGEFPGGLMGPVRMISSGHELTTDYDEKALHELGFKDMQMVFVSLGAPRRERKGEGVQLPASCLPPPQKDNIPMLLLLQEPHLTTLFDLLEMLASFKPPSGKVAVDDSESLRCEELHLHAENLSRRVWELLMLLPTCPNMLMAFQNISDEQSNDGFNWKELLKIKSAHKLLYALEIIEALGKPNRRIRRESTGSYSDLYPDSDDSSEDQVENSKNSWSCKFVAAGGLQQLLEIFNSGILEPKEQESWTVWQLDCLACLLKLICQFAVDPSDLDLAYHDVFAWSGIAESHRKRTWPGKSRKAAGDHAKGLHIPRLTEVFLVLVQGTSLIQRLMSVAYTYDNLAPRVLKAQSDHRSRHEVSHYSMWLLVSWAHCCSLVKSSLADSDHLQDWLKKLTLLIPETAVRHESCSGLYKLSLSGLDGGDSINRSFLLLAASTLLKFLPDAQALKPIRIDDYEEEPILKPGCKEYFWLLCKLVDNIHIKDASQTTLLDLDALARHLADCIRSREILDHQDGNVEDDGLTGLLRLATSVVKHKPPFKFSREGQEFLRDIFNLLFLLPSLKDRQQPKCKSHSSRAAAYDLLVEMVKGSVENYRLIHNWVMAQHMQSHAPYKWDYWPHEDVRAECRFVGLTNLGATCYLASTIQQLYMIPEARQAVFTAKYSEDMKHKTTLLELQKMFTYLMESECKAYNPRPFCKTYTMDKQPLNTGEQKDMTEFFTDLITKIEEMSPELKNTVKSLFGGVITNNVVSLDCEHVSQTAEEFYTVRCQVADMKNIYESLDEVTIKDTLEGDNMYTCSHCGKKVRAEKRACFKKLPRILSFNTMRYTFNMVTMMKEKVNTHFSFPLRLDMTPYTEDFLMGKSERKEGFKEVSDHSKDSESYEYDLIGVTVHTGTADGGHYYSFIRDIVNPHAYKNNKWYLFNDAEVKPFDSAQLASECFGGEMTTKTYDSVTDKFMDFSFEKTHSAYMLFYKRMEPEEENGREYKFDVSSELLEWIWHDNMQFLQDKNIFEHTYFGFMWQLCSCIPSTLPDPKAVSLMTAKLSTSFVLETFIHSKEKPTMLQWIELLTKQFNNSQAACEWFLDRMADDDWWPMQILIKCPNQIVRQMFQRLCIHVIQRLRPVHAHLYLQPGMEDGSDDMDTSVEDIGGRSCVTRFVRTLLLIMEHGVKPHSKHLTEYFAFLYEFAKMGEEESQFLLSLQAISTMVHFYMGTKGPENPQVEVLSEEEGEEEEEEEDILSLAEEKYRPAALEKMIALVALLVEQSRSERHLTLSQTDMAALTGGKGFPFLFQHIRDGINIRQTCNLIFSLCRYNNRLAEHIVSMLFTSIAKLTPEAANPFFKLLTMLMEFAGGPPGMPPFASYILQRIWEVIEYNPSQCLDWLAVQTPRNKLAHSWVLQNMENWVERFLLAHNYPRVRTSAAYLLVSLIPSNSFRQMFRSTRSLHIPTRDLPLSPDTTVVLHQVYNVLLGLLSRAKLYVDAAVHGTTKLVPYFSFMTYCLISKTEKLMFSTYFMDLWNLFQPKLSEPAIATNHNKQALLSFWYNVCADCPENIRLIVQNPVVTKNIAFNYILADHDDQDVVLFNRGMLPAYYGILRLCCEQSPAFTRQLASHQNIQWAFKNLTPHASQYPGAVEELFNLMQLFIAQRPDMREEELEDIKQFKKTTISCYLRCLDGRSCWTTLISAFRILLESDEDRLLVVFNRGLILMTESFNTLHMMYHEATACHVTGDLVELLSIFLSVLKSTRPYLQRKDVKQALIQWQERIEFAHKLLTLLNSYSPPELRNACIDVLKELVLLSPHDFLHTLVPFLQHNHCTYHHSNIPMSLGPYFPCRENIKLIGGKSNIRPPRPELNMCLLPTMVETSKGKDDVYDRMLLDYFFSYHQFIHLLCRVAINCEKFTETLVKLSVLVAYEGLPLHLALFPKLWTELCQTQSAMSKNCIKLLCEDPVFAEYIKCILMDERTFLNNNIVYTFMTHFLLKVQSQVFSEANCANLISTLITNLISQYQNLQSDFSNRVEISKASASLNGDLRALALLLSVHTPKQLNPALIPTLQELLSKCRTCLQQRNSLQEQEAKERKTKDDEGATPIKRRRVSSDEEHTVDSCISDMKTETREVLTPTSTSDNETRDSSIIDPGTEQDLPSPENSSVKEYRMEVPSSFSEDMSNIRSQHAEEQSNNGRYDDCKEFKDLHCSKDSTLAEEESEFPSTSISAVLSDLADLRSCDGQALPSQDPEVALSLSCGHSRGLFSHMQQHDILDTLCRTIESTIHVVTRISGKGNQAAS
Summary of the method: (§1)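 Labelled DUBs from HEK293T lysate were NeutrAvidin-enriched, digested with LysC and trypsin, and run by diaPASEF LC-MS/MS. Before that, each 495 µg sample in Tris/CHAPS/IGEPAL buffer with protease inhibitors was treated in triplicate with fragment at 200 µM or vehicle for 3 h, then with Biotin-Ahx-Ub-VS at 0.5 µM final for 1 h. Values are average log2 ratios of fragment over vehicle by unpaired t-test, based on global-median-normalised Spectronaut label-free quantities from proteins with ≥2 unique peptides.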

USP36 = biological target: T1, USP36 (UniProt Q9P275)
T1 sequence (whole entry): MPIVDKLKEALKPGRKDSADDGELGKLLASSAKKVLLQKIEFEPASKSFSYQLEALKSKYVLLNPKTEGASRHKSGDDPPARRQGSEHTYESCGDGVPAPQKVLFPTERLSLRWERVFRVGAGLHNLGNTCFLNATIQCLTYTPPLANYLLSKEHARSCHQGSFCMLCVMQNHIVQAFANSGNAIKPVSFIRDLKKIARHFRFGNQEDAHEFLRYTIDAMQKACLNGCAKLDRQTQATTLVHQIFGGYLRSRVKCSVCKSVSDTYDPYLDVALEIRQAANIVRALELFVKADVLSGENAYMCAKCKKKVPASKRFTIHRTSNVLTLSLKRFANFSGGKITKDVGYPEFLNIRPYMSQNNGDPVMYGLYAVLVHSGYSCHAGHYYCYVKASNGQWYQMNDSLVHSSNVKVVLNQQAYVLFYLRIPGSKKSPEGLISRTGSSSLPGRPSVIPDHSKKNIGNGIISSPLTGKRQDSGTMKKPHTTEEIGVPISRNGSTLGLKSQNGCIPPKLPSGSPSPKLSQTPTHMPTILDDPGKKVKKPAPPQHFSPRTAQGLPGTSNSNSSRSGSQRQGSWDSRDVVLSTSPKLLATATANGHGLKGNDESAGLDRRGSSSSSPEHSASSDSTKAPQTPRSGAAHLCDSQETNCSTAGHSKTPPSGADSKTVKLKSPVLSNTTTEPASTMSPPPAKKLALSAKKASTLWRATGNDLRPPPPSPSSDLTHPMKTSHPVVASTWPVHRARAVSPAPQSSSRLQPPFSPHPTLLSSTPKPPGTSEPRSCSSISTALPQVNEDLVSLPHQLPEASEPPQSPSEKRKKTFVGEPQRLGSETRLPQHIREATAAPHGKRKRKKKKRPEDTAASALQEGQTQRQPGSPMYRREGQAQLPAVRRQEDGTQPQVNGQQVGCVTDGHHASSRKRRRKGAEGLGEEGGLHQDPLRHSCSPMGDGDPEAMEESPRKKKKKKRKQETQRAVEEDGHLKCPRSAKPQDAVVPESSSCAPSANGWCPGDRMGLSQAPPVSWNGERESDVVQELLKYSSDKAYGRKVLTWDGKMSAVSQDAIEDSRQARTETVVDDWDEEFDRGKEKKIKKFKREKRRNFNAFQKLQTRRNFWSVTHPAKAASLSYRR
Summary of the method: as §1

USP38 = biological target: T2, USP38 (UniProt Q8NB14)
T2 sequence (whole entry): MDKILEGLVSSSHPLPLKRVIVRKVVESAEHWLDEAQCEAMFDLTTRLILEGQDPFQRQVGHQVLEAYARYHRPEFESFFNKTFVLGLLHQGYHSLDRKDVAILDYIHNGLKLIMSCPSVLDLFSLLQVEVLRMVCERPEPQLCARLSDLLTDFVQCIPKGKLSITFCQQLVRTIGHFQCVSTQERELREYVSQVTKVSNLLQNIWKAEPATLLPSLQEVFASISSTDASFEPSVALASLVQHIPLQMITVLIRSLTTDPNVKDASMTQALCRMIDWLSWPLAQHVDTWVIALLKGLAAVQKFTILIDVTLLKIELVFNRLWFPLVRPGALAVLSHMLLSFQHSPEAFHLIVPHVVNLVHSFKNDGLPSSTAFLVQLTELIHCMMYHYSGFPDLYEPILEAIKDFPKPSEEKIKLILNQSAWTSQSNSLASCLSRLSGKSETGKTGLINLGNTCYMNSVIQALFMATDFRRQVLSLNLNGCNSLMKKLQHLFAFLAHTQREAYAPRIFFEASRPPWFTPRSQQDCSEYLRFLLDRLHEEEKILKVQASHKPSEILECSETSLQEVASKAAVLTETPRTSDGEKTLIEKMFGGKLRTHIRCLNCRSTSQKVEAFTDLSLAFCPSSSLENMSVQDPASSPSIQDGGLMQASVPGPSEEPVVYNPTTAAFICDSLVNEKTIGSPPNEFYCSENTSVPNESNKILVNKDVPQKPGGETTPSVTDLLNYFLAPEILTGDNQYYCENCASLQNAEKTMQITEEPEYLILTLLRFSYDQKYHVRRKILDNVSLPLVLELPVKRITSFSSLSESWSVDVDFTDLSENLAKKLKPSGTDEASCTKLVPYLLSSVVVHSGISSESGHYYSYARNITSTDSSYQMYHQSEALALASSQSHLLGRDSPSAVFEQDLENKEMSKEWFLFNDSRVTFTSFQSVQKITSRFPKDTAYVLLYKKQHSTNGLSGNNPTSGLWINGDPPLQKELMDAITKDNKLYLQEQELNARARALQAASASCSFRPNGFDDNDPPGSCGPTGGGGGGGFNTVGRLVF
Summary of the method: as §1

USP39 = biological target: T3, USP39 (UniProt Q53GS9)
T3 sequence (whole entry): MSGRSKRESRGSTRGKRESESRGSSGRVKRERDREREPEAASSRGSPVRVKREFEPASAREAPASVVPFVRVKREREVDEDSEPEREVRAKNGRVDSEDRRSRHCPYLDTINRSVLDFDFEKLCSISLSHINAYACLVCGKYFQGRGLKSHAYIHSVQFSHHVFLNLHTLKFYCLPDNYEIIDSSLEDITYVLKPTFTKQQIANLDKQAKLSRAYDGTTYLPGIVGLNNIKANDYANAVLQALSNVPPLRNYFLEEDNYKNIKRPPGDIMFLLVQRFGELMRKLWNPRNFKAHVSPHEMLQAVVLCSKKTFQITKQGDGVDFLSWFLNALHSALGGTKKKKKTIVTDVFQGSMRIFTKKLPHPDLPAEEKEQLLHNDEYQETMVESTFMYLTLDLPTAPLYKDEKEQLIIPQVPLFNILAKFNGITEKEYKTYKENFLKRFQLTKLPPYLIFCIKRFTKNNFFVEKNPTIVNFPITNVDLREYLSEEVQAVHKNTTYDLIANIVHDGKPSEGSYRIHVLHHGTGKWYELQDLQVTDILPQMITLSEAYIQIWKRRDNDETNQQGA
Summary of the method: as §1

USP4 = biological target: T4, USP4 (UniProt Q13107)
T4 sequence (whole entry): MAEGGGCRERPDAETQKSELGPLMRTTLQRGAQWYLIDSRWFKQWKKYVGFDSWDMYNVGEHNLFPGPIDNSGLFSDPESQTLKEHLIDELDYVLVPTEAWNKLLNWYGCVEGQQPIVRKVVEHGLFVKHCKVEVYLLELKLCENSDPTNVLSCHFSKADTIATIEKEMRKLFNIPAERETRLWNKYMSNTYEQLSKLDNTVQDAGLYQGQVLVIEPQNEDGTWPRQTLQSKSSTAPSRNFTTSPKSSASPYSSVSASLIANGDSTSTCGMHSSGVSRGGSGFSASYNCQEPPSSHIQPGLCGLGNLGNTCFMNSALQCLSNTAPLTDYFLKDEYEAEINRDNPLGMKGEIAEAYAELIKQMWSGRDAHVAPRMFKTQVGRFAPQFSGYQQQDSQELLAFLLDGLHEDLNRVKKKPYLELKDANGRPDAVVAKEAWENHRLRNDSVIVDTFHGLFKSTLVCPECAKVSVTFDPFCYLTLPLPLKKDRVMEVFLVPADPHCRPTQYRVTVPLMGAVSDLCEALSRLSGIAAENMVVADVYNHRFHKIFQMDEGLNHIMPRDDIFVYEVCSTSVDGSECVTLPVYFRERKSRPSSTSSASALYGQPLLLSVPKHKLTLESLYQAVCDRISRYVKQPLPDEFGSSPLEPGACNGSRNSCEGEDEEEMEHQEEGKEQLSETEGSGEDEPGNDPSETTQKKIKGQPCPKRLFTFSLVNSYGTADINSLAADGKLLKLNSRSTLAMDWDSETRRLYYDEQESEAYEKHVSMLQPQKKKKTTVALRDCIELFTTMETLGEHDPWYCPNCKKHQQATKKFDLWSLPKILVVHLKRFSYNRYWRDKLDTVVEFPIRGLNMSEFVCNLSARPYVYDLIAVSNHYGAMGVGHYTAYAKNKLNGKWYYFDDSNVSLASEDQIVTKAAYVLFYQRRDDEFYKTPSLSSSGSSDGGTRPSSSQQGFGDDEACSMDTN
Summary of the method: as §1

Measured: log2 ratio of Biotin-Ahx-Ub-VS probe labelling

O=C(CCl)Nc1ccc2c(c1)OC(F)(F)O2
inactive: USP34 -0.119 | USP36 0.029 | USP38 0.122 | USP39 0.433 | USP4 0.0436
